{"source": "PubChem BioAssay (Tox21)", "note": "Values joined by “and” are separate entries in the source; they are usually repeats but may differ in a detail not shown here. Identical values can stand only once. Records with an inconclusive call do not appear. Entries that show only a call come without a potency. Where a structure was tested more than once in an assay, its records may differ in their call. Active and inactive are the calls of the source. The call rests on the fitted dose curve. Potency means the concentration at half of the fitted maximal effect.", "data": [{"experiment": "qHTS assay for small molecule agonists of the p53 signaling pathway - cell viability (AID 651633); further: nearly all actives have a fitted effect of over 30% in size", "conditions": "p53RE-bla HCT-116 viability, ATP luminescence, 16 h; series mostly up to 83.3 µM", "method_in_brief": "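Viability counter-read: CellTiter-Glo luminescence (30 min, room temperature) in the same p53RE-bla plates. These plates had been exposed to compounds for 16 h at 37 C.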", "values": [{"molecule": "CCCCOC(=O)COC(=O)c1ccccc1C(=O)OCCCC", "Potency": "inactive"}, {"molecule": "CC(C)(C#N)N=NC(C)(C)C#N", "Potency": "inactive"}, {"molecule": "c1ccc(C2CO2)cc1", "note": "(stereo not drawn)", "Potency": "inactive"}, {"molecule": "CC(C)Nc1nc(Cl)nc(NC(C)C)n1", "Potency": "inactive"}, {"molecule": "CC(C)CON=O", "Potency": "inactive"}, {"molecule": "Clc1cccc(Cl)c1", "Potency": "inactive"}, {"molecule": "CCCCCCCCCCCCCl", "Potency": "inactive"}, {"molecule": "COP(=S)(OC)Oc1ccc(Sc2ccc(OP(=S)(OC)OC)cc2)cc1", "Potency": "inactive"}, {"molecule": "Nc1ncn[nH]1", "Potency": "inactive"}, {"molecule": "CC(C)(O)C#N", "Potency": "inactive"}, {"molecule": "NC(=O)CN1CCCC1=O", "Potency": "inactive"}, {"molecule": "CCNc1nc(Cl)nc(NC(C)(C)C#N)n1", "Potency": "inactive"}, {"molecule": "O=C1CCCO1", "Potency": "inactive"}, {"molecule": "CCCCCCCC[N+](C)(CCCCCCCC)CCCCCCCC", "Potency": "10.8 µM (active) and 24.4 µM (active) and 24.3 µM (active)"}, {"molecule": "CN(C)c1nc(=O)n(C2CCCCC2)c(=O)n1C", "Potency": "inactive"}, {"molecule": "Cn1c(-c2ccccc2)cc(-c2ccccc2)[n+]1C", "Potency": "inactive"}, {"molecule": "N#CCCCCC#N", "Potency": "inactive"}, {"molecule": "C[C@]12CCC(=O)C=C1CC[C@@H]1[C@@H]2CC[C@@]2(C)[C@H]1CC[C@]2(C)O", "Potency": "inactive and 54.5 µM (active)"}, {"molecule": "Clc1ccc(C(Cl)(Cl)Cl)cc1", "Potency": "inactive"}, {"molecule": "O=P(OCCCl)(OCCCl)OCCCl", "Potency": "inactive"}, {"molecule": "CC[n+]1c(-c2ccccc2)c2cc(N)ccc2c2ccc(N)cc21", "Potency": "9.44 µM (active) and inactive"}, {"molecule": "CCOP(=O)(OCC)OCC", "Potency": "inactive"}, {"molecule": "COc1ccc(O)c(C(C)(C)C)c1", "Potency": "inactive"}, {"molecule": "CN(C)c1ccccc1", "Potency": "inactive"}, {"molecule": "CCC1(c2ccc(N)cc2)CCC(=O)NC1=O", "note": "(stereo not drawn)", "Potency": "inactive"}, {"molecule": "CCOP(=S)(OCC)SCn1c(=O)oc2cc(Cl)ccc21", "Potency": "inactive"}, {"molecule": "CC(C)=CC1C(C(=O)OCc2cccc(Oc3ccccc3)c2)C1(C)C", "note": "(stereo not drawn)", "Potency": "inactive"}, {"molecule": "O=C(O)c1nn(Cc2ccc(Cl)cc2Cl)c2ccccc12", "Potency": "inactive"}, {"molecule": "N#Cc1nn(-c2c(Cl)cc(C(F)(F)F)cc2Cl)c(N)c1S(=O)C(F)(F)F", "note": "(stereo not drawn)", "Potency": "inactive"}, {"molecule": "O=NN(c1ccccc1)c1ccccc1", "Potency": "inactive"}, {"molecule": "N#Cc1cccnc1", "Potency": "inactive"}, {"molecule": "CC(C)COC(=O)c1ccccc1C(=O)OCC(C)C", "Potency": "inactive"}, {"molecule": "O=[N+]([O-])c1ccc(Nc2ccccc2)cc1", "Potency": "inactive"}, {"molecule": "CNC(=O)Oc1cccc2c1OC(C)(C)C2", "Potency": "inactive"}, {"molecule": "ClC(Cl)=C(Cl)C(Cl)=C(Cl)Cl", "Potency": "inactive"}, {"molecule": "CCCCOCC1CO1", "note": "(stereo not drawn)", "Potency": "inactive"}, {"molecule": "ClCc1ccccn1", "Potency": "inactive"}, {"molecule": "O=[N+]([O-])/N=C1\\NCCN1Cc1ccc(Cl)nc1", "Potency": "inactive"}]}]}
